According to PMC7819943, “Rice protein-binding microarrays: a tool to detect cis-acting elements near promoter regions in rice”:
The full ranking holds about 68,000 sequences; the median of “fluorescence intensity (a.u.)” is about 9,100, and the highest 2% start at about 16,000. This is one part of a sample in which the highest values are shown more often than they occur.

biological target: OsWRKY34 (Oryza sativa, UniProt Q0JBA9 1-250); assay: protein-binding microarray (RPBM); PBS, 2% BSA, 51.3 ng/ul salmon testes DNA, 50 uM zinc acetate, 200 nM TF, 25 C, 1 h; high values mean tight binding; conditions: protein: recombinant; tags: N-terminal polyhistidine and DsRed monomer fusion (pET32a); label: CyDye5-dUTP incorporated in the synthesized complementary strand; 3' TTTTT single-stranded linker to array surface; dsDNA, one strand shown
Sequence (Q0JBA9 entry or part of it): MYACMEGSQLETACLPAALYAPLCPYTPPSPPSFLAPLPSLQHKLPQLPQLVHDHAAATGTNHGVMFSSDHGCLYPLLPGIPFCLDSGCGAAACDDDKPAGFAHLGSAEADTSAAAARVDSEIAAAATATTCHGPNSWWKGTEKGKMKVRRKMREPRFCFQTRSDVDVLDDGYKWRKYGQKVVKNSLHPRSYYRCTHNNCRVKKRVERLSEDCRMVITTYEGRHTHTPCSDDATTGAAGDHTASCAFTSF
Summary of the method: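 Using Ni–NTA, transcription factors fused N-terminally to polyhistidine and DsRed were purified after expression in E. coli BL21-CodonPlus. These were incubated at 200 nM with a blocked, double-stranded custom Agilent array for 1 h at 25 °C in a buffer containing 50 µM zinc acetate, and the array was washed. The binding signal is per-feature fluorescence intensity (arbitrary units) on an Axon 4000B scanner.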

| Sequence | binding signal |
| --- | --- |
| ACCACTCCACGCGCCTATATCACCACACGTCACGCTTCCACGGAGTCACCTAGTGCAG | 16700 fluorescence intensity (a.u.) |
| GCAGGCGGAGGCGGAGGCGGAGGCGGAGGCGGCGGCGGCGCGGAGTCACCTAGTGCAG | 8950 fluorescence intensity (a.u.) |
| GGGATGTGGCGGGCGGTGGGTCCAGGGAGGAGGAGGAGAACGGAGTCACCTAGTGCAG | 15000 fluorescence intensity (a.u.) |
| ATCCCAAACACTCTCGCCTCGTCTCCTCTCACACCACACGCGGAGTCACCTAGTGCAG | 10500 fluorescence intensity (a.u.) |
| GGGCTGACGGGTGGGGTCCATGTTGTTTTCCTCTTAGGCACGGAGTCACCTAGTGCAG | 23000 fluorescence intensity (a.u.) |
| AGTTACCGTTCTAGTCAGGGGCGGATCCAGCGTGGGGCGGCGGAGTCACCTAGTGCAG | 12600 fluorescence intensity (a.u.) |
| ACACCGTTGACTTTTTAGCACGTGTTTGACCGTTCACCTTCGGAGTCACCTAGTGCAG | 26900 fluorescence intensity (a.u.) |
| TTTGCAACATTTGATTACTCGTCTTATTTAATTTTTTTTTCGGAGTCACCTAGTGCAG | 8230 fluorescence intensity (a.u.) |
| CACTAGGTGAGCAATTTTGTTACCACGTCCATGTGCTGATCGGAGTCACCTAGTGCAG | 8810 fluorescence intensity (a.u.) |
| TGGGGTATGTGTGCTTGGTTATGTGTGCATCTTAGTTATACGGAGTCACCTAGTGCAG | 19300 fluorescence intensity (a.u.) |
| CATCCCAAAATATTTGACGTCGTTGACTTTTTTAAAAGTGCGGAGTCACCTAGTGCAG | 18000 fluorescence intensity (a.u.) |
| ATTTCAGGCCCACTAGTCCGCTCTTCCTCTTCTTTTTTTTCGGAGTCACCTAGTGCAG | 9840 fluorescence intensity (a.u.) |
| AAAATGTTGTTTTTTTCTTCACTTTTGTTTTCCTTTTTTTCGGAGTCACCTAGTGCAG | 9300 fluorescence intensity (a.u.) |
| CACCGCCATCTTCCTCTTCTTCTTCGTCGTCGTGGTTGGCCGGAGTCACCTAGTGCAG | 11100 fluorescence intensity (a.u.) |
| CTTCTGCTTCTGGTTCTGGTTCGCCTTCCTAGTTCCTACCCGGAGTCACCTAGTGCAG | 8330 fluorescence intensity (a.u.) |
| CGCCGCCGCTCCAGCTCCAGCCGCCCGTGCTCCCTCGCGGCGGAGTCACCTAGTGCAG | 8200 fluorescence intensity (a.u.) |
| GTGGGTCCACTTGCTACACATACCACCCCACTTAAACTTTCGGAGTCACCTAGTGCAG | 8640 fluorescence intensity (a.u.) |
| GAGGTGTGTGTTCGTAGAGATGAGTGCGTGCGCGTTGTGACGGAGTCACCTAGTGCAG | 9140 fluorescence intensity (a.u.) |
| GATGACGCCGTTGACTTTTTCTCACATGTTTGACCAATCGCGGAGTCACCTAGTGCAG | 36900 fluorescence intensity (a.u.) |
| AAAACATGGTACAAATGCATACGCTCACACATGCACACTCCGGAGTCACCTAGTGCAG | 8300 fluorescence intensity (a.u.) |
| TGGGTTTTACGGTTTTACCCTCTCGGGCTTGAGGGGAGAGCGGAGTCACCTAGTGCAG | 47600 fluorescence intensity (a.u.) |
| AGGTCTTTTTCACGTCGCAACCATGGCTTCAAATTTTGCTCGGAGTCACCTAGTGCAG | 11900 fluorescence intensity (a.u.) |
| ACCCTCCGTTTCTAAATATTTAACACCGTTGACTTTTTAGCGGAGTCACCTAGTGCAG | 23700 fluorescence intensity (a.u.) |
| GATGAGTCCTCACCTGAGTTTCTTCCGTCCATGGCGGCCGCGGAGTCACCTAGTGCAG | 10500 fluorescence intensity (a.u.) |
| TCTACGCCGCCGGCGGCGGCGGCGGCGGCAACTGCGGCGCCGGAGTCACCTAGTGCAG | 47800 fluorescence intensity (a.u.) |
| GCTCCTCGTCGCCACCGATCCCCGCCGCCGGCTTGCCTCACGGAGTCACCTAGTGCAG | 9340 fluorescence intensity (a.u.) |
| TCCCTCTGTTCAAAATGTTTGACACCGTTGACTTTTTAAGCGGAGTCACCTAGTGCAG | 20700 fluorescence intensity (a.u.) |
| GGGGAGGCGAGGCGGCGAGGTTATAAAAACGGTGGGGTGGCGGAGTCACCTAGTGCAG | 12200 fluorescence intensity (a.u.) |
| GGTTTGGCTTTGCTTCTTCCTCGCGCGGCGCCTCCCATCCCGGAGTCACCTAGTGCAG | 9260 fluorescence intensity (a.u.) |
| CTAATACGTGGGTCTCACTATTGTCTTCTTGTTTGACTGACGGAGTCACCTAGTGCAG | 10700 fluorescence intensity (a.u.) |
